High-throughput results from PubChem BioAssay.
Only some compounds are listed: those with a hit (about 0.9% of all), similar ones and a draw of the others.
RECQ1 helicase: inhibitors of human RECQ1 DNA helicase | RECQ1 DNA unwinding, red fluorescence kinetic read | actives 0.54% (n = 240,000) | Potency, µM (doses to about 57.3 µM), without a hit: at the highest dose activity, negative = inhibition, actives largely listed as inhibitors;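 also: plate controls were vehicle for no effect and no enzyme for full effect; nearly all actives have a fitted effect of over 30% in size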
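RECQ1T1 50 nM; forked duplex (20 bp + 30-nt ss tails) 200 nM, ATP 2 mM final; pH 8.0, 2 mM MgCl2, 2.5 ug/ml poly(dI-dC); 15 min compound preincubation; discontinuous kinetic read over 2 h at RT.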
TDP1 inh: inhibitors of human tyrosyl-DNA phosphodiesterase TDP1; actives 0.28% (n = 350,000); Potency, µM (series often up to 130 µM), without a hit: at the highest dose activity change, negative = inhibition, most hits filed as inhibitors; AID 485290; recombinant TDP1, AlphaScreen DNA substrate cleavage; also: nearly all actives have a fitted effect of over 40% in size
Target sequence (Q9NUW8 whole entry, looked up): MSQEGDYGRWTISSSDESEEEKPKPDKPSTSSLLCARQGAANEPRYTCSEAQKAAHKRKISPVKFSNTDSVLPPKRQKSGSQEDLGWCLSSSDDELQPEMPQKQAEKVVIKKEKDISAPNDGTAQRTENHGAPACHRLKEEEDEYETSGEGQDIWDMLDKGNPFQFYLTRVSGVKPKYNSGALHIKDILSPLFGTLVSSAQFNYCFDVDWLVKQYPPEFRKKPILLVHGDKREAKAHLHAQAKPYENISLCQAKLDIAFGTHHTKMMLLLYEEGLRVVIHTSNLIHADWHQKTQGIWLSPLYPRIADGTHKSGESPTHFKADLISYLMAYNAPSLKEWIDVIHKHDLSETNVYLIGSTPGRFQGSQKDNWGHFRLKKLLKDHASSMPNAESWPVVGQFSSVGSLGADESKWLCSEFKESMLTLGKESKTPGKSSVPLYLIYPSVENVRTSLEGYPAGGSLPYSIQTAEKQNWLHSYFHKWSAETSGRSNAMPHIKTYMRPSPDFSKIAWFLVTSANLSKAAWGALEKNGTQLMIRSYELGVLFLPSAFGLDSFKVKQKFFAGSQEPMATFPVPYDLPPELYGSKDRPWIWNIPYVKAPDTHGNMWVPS
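Here, a 5' biotin and 3' phosphotyrosine-FITC DNA oligonucleotide reports Tdp1 activity: intact substrate bridges AlphaScreen beads, while cleavage leaves a 3' phosphate and drops signal. All incubations at room temperature.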
BLM inh: blocks DNA unwinding by human BLM helicase; actives 0.2% (n = 350,000); recombinant BLM DNA unwinding, fluorescence dequenching; AID 2528; Potency, µM (top dose mostly 56.1 µM), for the others: at the top dose activity change, negative = inhibition, most hits filed as inhibitors;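 also: plate controls were vehicle for no effect and no enzyme for full effect; nearly all actives have a fitted effect of over 35% in size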
GCN5L2 inh: inhibitors of human GCN5L2 histone acetyltransferase; Q92830; GCN5L2 HAT assay, ThioGlo1 CoA-SH fluorescence; Potency, µM (highest dose often 58.9 µM), for inactives: top-dose activity change, negative = inhibition, hits mostly inhibitors; actives 0.21% (n = 390,000)
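Compounds, pin-transferred from DMSO stocks, meet 20nM GCN5L2 for 15 min before the reaction begins with H3(1-25) peptide (75uM) and acetyl-CoA (70uM). Thiol-reactive ThioGlo1 reports CoA release over 20 min at room temperature.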
LMNA splice mod: LMNA splicing modulation. actives 0.01% (n = 200,000). HeLa LMNA splicing GFP/RFP minigene ratio, 48 h. Potency, µM (series often up to 46.1 µM), inactives show top-dose ratio change, negative = inhibition, hits mostly inhibitors; active = well fitted inhibition curve with a large enough effect in the signal ratio, with a control signal flat, not every such curve was filed as active; inconclusive = small, poorly fitted or top-dose-only effect, or effect the other way, or a change in a side signal; the % refers to the signal ratio
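Read-out is the ratio of GFP to DsRed2 object intensity, acquired by 488 nm laser-scanning cytometry on HeLa lamin A-EGFP minigene reporter cells. Compound incubation 48 hrs at 37 °C in Opti-MEM with 2% FBS; DMSO 0.5% final.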
APEX1 inh: blocks human APE1 abasic DNA cleavage. P27695. recombinant APE1, TAMRA/BHQ-2 abasic DNA cleavage fluorescence. Potency, µM (titrated, usually from 65.8 µM), inactives show at the top dose activity change, negative = inhibition, actives largely listed as inhibitors. actives 0.35% (n = 350,000). AID 2517;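 also: plate controls were vehicle for no effect and reference inhibitor for full effect; nearly all actives have a fitted effect of over 55% in size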
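Readout is kinetic fluorescence (ex 525, em 598 nm) from cleavage of 50 nM TAMRA/BHQ-2 THF abasic duplex by 0.75 nM APE1, compound added 15 min beforehand at RT.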
Starred values were filed as active, the others as inactive; i = inactive; ? = inconclusive; nt = no result given; ! = repeats disagree; [ ] = remark or other dose. Unless noted, calls follow the shape of the dose curve; as a rule, active = well fitted curve in the direction sought with a large enough effect; inconclusive = small, poorly fitted or top-dose-only effect, or another doubt; inactive = no such curve, though single readings can be large; an effect the other way counts as inactive or inconclusive. Unless noted, % is scaled to controls: 0 for no effect and ±100 for the full control effect; potency is read from the fitted curve at half-maximal effect.

SMILES | RECQ1 helicase | TDP1 inh | BLM inh | GCN5L2 inh | LMNA splice mod | APEX1 inh
O=C(O)C1CCCCC1C(=O)Nc1cccc(Br)c1 (configuration not stated) | nt | 2.82µM* | nt | ? | nt | 0.474µM*
O=C(O)c1ccc(/C=N/NC(=O)c2cc3c(ccc4ccccc43)o2)cc1 | nt | 39.8µM* | -24.7% | -28.0% | nt | ?
CC(=O)OCC1=C(C(=O)O)N2C(=O)C(NC(=O)CSc3ccncc3)[C@@H]2SC1 (some centres not stated) | 13.5% | 14.1µM* | -2.3% | 1.2% | nt | -7.2%
C=CC1=C(C)C2=CC3=NC(=C(CC(=O)[O-])C4=NC(=C(C)C4=C([O-])[O-])C=c4[n-]c(c(C)c4CC)=CC1=N2)C(CCC(=O)[O-])C3C.[Cu+2].[Na+].[Na+].[Na+] (configuration not stated) | nt | nt | nt | nt | nt | 0.398µM*
CSCC[C@H](NC(=O)[C@H](CO)NC(=O)[C@H](Cc1ccc(O)cc1)NC(=O)[C@@H](N)CO)C(=O)N[C@@H](CCC(=O)O)C(=O)N[C@@H](Cc1cnc[nH]1)C(=O)N[C@@H](Cc1ccccc1)C(=O)N[C@@H](CCCNC(=N)N)C(=O)N[C@@H](Cc1c[nH]c2ccccc12)C(=O)NCC(=O)N[C@@H](CCCCN)C(=O)N1CCC[C@H]1C(=O)N[C@H](C(=O)NCC(=O)N[C@@H](CCCCN)C(=O)N[C@@H](CCCCN)C(=O)N[C@@H](CCCNC(=N)N)C(=O)N[C@@H](CCCNC(=N)N)C(=O)N1CCC[C@H]1C(=O)N[C@H](C(=O)N[C@@H](CCCCN)C(=O)N[C@H](C(=O)N[C@@H](Cc1ccc(O)cc1)C(=O)N1CCC[C@H]1C(=O)O)C(C)C)C(C)C)C(C)C | -6.8% | 13.4% | nt | -6.0% | nt | 4.4%
C[C@@H]1C/C=C/C=C/C=C/C=C/[C@H](O[C@@H]2O[C@H](C)[C@@H](O)[C@H](N)[C@@H]2O)C[C@@H]2O[C@](O)(C[C@@H](O)C[C@H]3O[C@@H]3/C=C/C(=O)O1)C[C@H](O)[C@H]2C(=O)O | nt | nt | nt | nt | nt | 0.1%[21 µM]
O=C(O)c1ccccc1-n1cnnn1 | -2.6% | nt | 2.2% | -6.6% | nt | -0.2%
O=C(O)c1ccccc1C(=O)Nc1cccc([N+](=O)[O-])c1 | -7.4% | 3.8% | -3.3% | 1.7% | nt | -0.1%
CCOc1ccccc1NC(=O)Nc1nnc(N2CCCC(C)C2)s1 (configuration not stated) | nt | 8.6% | -3.3% | -8.0% | nt | nt
Cc1snc(SCc2ccc(F)cc2)c1C#N | nt | nt | -5.2% | 8.5% | nt | -16.6%
CN1C(C(=O)c2ccccc2)=C(OC(=O)c2ccc(Br)cc2)c2ccccc2S1(=O)=O | nt | 3.2% | -7.5% | -9.3% | nt | nt
O=C(CNC(=O)c1ccc2ccccc2c1)OC(C(=O)Nc1cc(C(F)(F)F)ccc1Cl)c1ccccc1 (configuration not stated) | nt | -13.0% | nt | nt | nt | nt
Cc1ccccc1C1CC(=O)Oc2cc(C)c(Cl)c(C)c21 (configuration not stated) | -2.6%[81.1 µM] | -1.0% | -6.0%[75.6 µM] | ? | nt | -1.4%
O=C(CCC(=O)N1CCSc2ccccc21)NCc1cccc(Cl)c1 | nt | nt | -4.5% | 4.47µM* | nt | 7.8%
COC(=O)c1ccc(NC(=O)COC(=O)CSc2nc(C)cc(C)n2)cc1 | -8.4% | -5.9% | 4.3% | 0.708µM* | -2.1% | -4.3%
C[C@H](N)C(=O)N[C@@H](CO)C(=O)N[C@H](C(=O)N[C@H](C(=O)N[C@H](C(=O)N[C@@H](CC(N)=O)C(=O)N[C@@H](Cc1ccc(O)cc1)C(=O)N[C@H](C(=O)O)[C@@H](C)O)[C@@H](C)O)[C@@H](C)O)[C@@H](C)O | -10.0% | 7.5% | -3.3% | -13.5% | nt | 0.2%
CCCN1CNc2c(c(=O)[nH]c(=S)n2CCc2cc(Cl)ccc2Cl)C1 | nt | 0.8%[96 µM] | nt | nt | nt | nt
CC(C)(C)n1ncc2c(=O)n(Cc3cccc(F)c3)cnc21 | nt | nt | nt | nt | nt | 1.4%
COc1ccc(C2Nc3ccccc3C(=O)N2Cc2ccccc2)cc1COc1ccc(F)cc1 (configuration not stated) | nt | 0.8% | nt | nt | nt | nt
C/C(=N\Nc1nc2ccccc2[nH]1)c1ccc(Cl)s1 | 31.6µM* | 10.5% | -12.1% | 26.4% | ? | -5.9%
Cc1ccc(S(=O)(=O)N2CCN(Cc3ccccc3C(F)(F)F)CC2)cc1 | -4.8% | -11.9% | -10.3% | 1.58µM* | -2.5% | 10.3%
COc1ccc(/C=N/Nc2nc(-c3cccnc3)nc3ccccc23)cc1OC | 20µM* | 7.1% | 3.1% | -13.9% | nt | -5.7%
CN[C@H](CC(C)C)C(=O)N[C@H]1C(=O)N[C@@H](CC(N)=O)C(=O)N[C@@H]2C(=O)N[C@H]3C(=O)N[C@H](C(=O)N[C@H](C(=O)O)c4cc(O)cc(O)c4-c4cc3ccc4O)[C@H](O)c3ccc(c(Cl)c3)Oc3cc2cc(c3O[C@@H]2O[C@H](CO)[C@@H](O)[C@H](O)[C@@H]2O[C@H]2C[C@](C)(N)[C@H](O)[C@H](C)O2)Oc2ccc(cc2Cl)[C@H]1O | nt | nt | nt | 0.5% | nt | nt
COc1cc(C)cc(C(=O)O)c1C1=C(O)c2cccc(O)c2C(=O)C1=O | ? | nt | -10.7% | -0.9% | nt | 35.5µM*
Cn1nnnc1SCC(=O)N1N=C(c2ccc(Cl)cc2)CC1c1ccco1 (configuration not stated) | nt | 3.4% | nt | -5.0% | nt | 12.5%
O=C(NCc1nnc(-c2cc3ccccc3[nH]2)o1)c1ccccc1 | nt | -2.4% | nt | nt | nt | nt
OC[C@@H](O)C(O)[C@H](O)[C@H](O)CO (some centres not stated) | -13.7% | 6.2% | 0.7% | 3.9% | nt | -2.7%
Cc1ccccc1CNC(=O)C1CCCN(c2nnc(C)c3c(C)n(-c4ccccc4)nc23)C1 (configuration not stated) | nt | 79.4µM* | 0.2% | -6.1% | nt | -13.1%
O=C(CCN1C(=O)/C(=C\c2ccco2)SC1=S)Nc1ccc(C(=O)O)c(O)c1 | nt | nt | -8.0% | ? | nt | ?
Cc1cccn2cc(CNC(=O)c3ccco3)nc12 | 3.8% | 0.0% | -1.0% | 35.5µM* | 6.8% | -9.6%
